Compound activity: PubChem BioAssay, National Center for Advancing Translational Sciences (NCATS)
Compounds with a hit are over-represented: about 8.9% of the library has one in this group of screens.
HPGD inh = inhibitors of human 15-hydroxyprostaglandin dehydrogenase (HPGD). purified HPGD, NADH fluorescence kinetic, PGE2 substrate. Potency, µM, without a hit: at the top dose activity change, negative = inhibition, hits mostly inhibitors. 150,000 compounds, 4.3% hits. AID 894; active = well fitted inhibition curve with a large enough effect, not every such curve was filed as active; inconclusive = small, poorly fitted or top-dose-only effect, or another doubt; inactive = no such curve, though single readings can be large or run the other way; note: potency is the fitted concentration of half-maximal effect
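20 nM HPGD preincubated 15 min at room temperature with compound in 50 mM Tris-HCl pH 8, 0.01% Tween 20. Started with 1 mM NAD+ and 30 uM prostaglandin E2; NADH fluorescence (360/450 nm) read 5 times over 30-s intervals, last minus first.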
ALDH1A1 inh = ALDH1A1 (human) enzyme inhibition. AID 1030. Potency, µM (top dose mostly 75.3 µM), without a hit: at the top dose activity, negative = inhibition, usual class: inhibitors. Purified ALDH1A1, NADH fluorescence, propionaldehyde substrate. 220,000 compounds, 7.3% hits. P00352; active = well fitted inhibition curve with a large enough effect, not every such curve was filed as active; inconclusive = small, poorly fitted or top-dose-only effect, or another doubt; inactive = no such curve, though single readings can be large or run the other way;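 note: potency is the fitted concentration of half-maximal effect; plate controls were no enzyme wells and a reference inhibitor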
NPSR antag = antagonists of human neuropeptide S receptor cAMP signaling | 220,000 compounds, 1% hits | CHO-NPSR cells, cAMP TR-FRET, antagonist mode | Potency, µM (series often up to 38.3 µM), for the others: at the top dose activity change, negative = inhibition, most hits filed as inhibitors; note: potency is the fitted concentration of half-maximal effect; nearly all actives have a fitted effect of over 50% in size
Target sequence (Q6W5P4 whole entry, looked up): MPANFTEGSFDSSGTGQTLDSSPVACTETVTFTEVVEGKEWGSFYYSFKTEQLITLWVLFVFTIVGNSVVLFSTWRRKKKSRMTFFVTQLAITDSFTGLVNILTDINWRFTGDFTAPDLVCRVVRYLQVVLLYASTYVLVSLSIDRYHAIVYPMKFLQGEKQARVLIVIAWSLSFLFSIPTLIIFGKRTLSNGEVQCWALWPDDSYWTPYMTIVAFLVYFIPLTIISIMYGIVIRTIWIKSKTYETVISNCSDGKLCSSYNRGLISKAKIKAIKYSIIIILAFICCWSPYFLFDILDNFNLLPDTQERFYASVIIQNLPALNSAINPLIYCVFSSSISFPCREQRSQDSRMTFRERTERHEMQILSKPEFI
IMPase Li cell = cell-permeable IMPase inhibitors with lithium potentiation. 210,000 compounds, 0.35% hits. CHO-M1 cells, IP1 TR-FRET (IP-One), carbachol + lithium. Potency, µM (series often up to 59.4 µM), for inactives: at the highest dose activity, negative = IMPase inhibition, usual class: inhibitors;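 note: IP1 builds up when IMPase is blocked and the TR-FRET signal falls; potency is the fitted concentration of half-maximal effect; plate controls were basal vehicle for no effect and high inhibitor control for full effect; nearly all actives have a fitted effect of over 50% in size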
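Test compounds were applied to CHO-M1 cells previously cultured for 16–30 h at 2000 per well. A small lithium amount accompanied them; after 30 min at 37C, IP1 was quantified by TR-FRET.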
ALOX12 inhib = inhibitors of human 12-lipoxygenase (ALOX12); Potency, µM (highest dose often 57.1 µM), inactives show top-dose activity change, negative = inhibition, actives largely listed as inhibitors; P18054; 150,000 compounds, 0.12% hits; purified 12-hLO, xylenol orange hydroperoxide absorbance; AID 1452; note: potency is the fitted concentration of half-maximal effect; nearly all actives have a fitted effect of over 55% in size
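Xylenol orange chromogenic assay: hydroperoxide from 12hLO oxidises Fe(II), giving red-shifted Fe(III)-XO absorbance. Conditions: 150 nM enzyme, 40 uM arachidonic acid, 25 mM Hepes pH 7.0, 0.01% Triton X-100, 30 min, room temperature.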
IMPase cell inh = cell-permeable inhibitors of inositol monophosphatase (IMPase); P97697; CHO-M1 cells, IP1 accumulation, HTRF TR-FRET ratio; inhibition (IP1 accumulation), % at 46.1 µM; 120,000 tested, under 10 active; active = well fitted curve in the direction sought with a large enough effect in the signal ratio, not every such curve was filed as active; inconclusive = small, poorly fitted or top-dose-only effect, or a change in a side signal; inactive = no such curve, though single readings can be large or run the other way; the % refers to the signal ratio;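 note: cells stimulated with carbachol in lithium chloride buffer; plate controls were DMSO basal wells for no effect and reference inhibitor wells for full effect; higher means more IMPase inhibition seen as more IP1 and lower FRET ratio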
Target sequence (P97697 whole entry, looked up): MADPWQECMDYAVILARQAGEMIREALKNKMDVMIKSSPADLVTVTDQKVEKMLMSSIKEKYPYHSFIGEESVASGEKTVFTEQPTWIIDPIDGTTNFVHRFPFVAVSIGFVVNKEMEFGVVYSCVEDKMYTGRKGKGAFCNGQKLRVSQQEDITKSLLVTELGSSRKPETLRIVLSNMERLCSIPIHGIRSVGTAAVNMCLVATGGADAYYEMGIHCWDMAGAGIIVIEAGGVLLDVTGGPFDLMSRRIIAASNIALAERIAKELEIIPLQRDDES
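Measured: the HTRF emission ratio (665/620 nm) plus the 620 nm donor channel, each fitted to the Hill equation to give AC50. Cells were CHO-M1 given compounds up to 46 uM and a 30 min carbachol stimulation at 37C.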
* hit, by the source's call; ? = inconclusive; nt = no result shown; [ ] = dose if it differs, or a comment. Unless noted, calls come from the whole dose curve; as a rule, active = well fitted curve in the direction sought with a large enough effect; inconclusive = small, poorly fitted or top-dose-only effect, or another doubt; inactive = no such curve, though single readings can be large; an effect the other way counts as inactive or inconclusive. Unless noted, % is set by controls: 0 for no effect and ±100 for the full control effect.

SMILES	HPGD inh	ALDH1A1 inh	NPSR antag	IMPase Li cell	ALOX12 inhib	IMPase cell inh
Cc1ccc(SCc2c(-c3ccccc3)nn(C)c2Cl)cc1	-8%	3%	-19%[46.1 µM]	-4%[38.3 µM]	-2%	7
O=C1c2oc3ccccc3c(=O)c2C(c2cccc(O)c2)N1c1nncs1 (configuration not stated)	nt	nt	nt	nt	nt	2
O=C(COC(=O)Cc1cn2ccsc2n1)NCc1ccc2c(c1)OCO2	14µM*	?	6%[46.1 µM]	-2%[38.3 µM]	-9%	-11
COc1ccc2nc(C)cc(SCC(=O)N/N=C/c3ccc(O)cc3O)c2c1	-21%	25µM*	20%	10%	-23%	nt
O=C(/C=C/c1ccco1)NC1CCCC1	nt	22µM*	0%	0%	nt	nt
Cc1ccc(C2CC(=O)NC(SCCC(C)C)=C2C#N)cc1 (configuration not stated)	?	13µM*	-10%[46.1 µM]	14%[38.3 µM]	-6%	14
N=c1c(C(=O)NC2CCCC2)cc2c(=O)n3ccccc3nc2n1C1CCCC1	?	?	-9%[46.1 µM]	-6%[38.3 µM]	32µM*	5
COc1ccc(CNC(=O)[C@H](C)[C@@H]2C[C@@]2(C)[C@@H](NC(=O)OCc2ccccc2)c2ccccc2)cc1OC	?	-4%	-13%	15%	-13%	nt
COC1=C(c2ccccc2)C(=O)c2ccccc2C1=O	-7%	?	?	1%	-5%	nt
N#Cc1c(NC(=O)CSc2n[nH]c(N)n2)oc(-c2ccccc2)c1-c1ccccc1	-2%	?	-2%[46.1 µM]	29%[38.3 µM]	4%	3
COc1cnc(-c2ccccn2)nc1Sc1ccccc1	nt	10µM*	-27%	18%	nt	nt
CCC(Cc1c(I)cc(I)c(N)c1I)C(=O)O (configuration not stated)	-4%	11%	nt	11%	-2%	nt
O=C(c1ccc2c(c1)OCCCO2)c1cccs1	14µM*	-13%	8%[46.1 µM]	-7%[38.3 µM]	-5%	5
C=CCc1cc(C)ccc1OCCOCCn1ccnc1	1%	25µM*	7%	8%	-1%	nt
CCCC(=O)O[C@]1(C(=O)COC(C)=O)CC[C@H]2[C@@H]3C[C@H](F)C4=CC(=O)C=C[C@]4(C)[C@@]3(F)[C@@H](O)C[C@@]21C	-8%	-6%	2.5µM*	28%	-4%	nt
CC(=O)Nc1ccc(S(=O)(=O)N2CCOCC2)cc1	2%	0%	8%[46.1 µM]	4%	6%	-14
C=CCC1C=CC(OC(=O)OCC)C(COC(=O)OCC)O1 (configuration not stated)	nt	11%[13.5 µM]	nt	nt	nt	nt
CCn1c(C)cc(/C=C2/NC(=O)N(Cc3ccccc3F)C2=O)c1C	?	1.8µM*	-8%	7%	-2%	nt
O=C1c2ccccc2C(=O)c2cc(NC(=O)C3CC3)ccc21	-3%	?	-6%	1%	1%	-3
O=C(c1ccco1)N1CCN(C2CC(=O)N(c3ccccc3)C2=O)CC1 (configuration not stated)	-12%	20µM*	-12%[46.1 µM]	23%[38.3 µM]	8%	-1
CCOC(=O)N1CCN(C(=O)Nc2sc3nc4n(c(=O)c3c2C)CCC(C)CC4)CC1 (configuration not stated)	-22%	13µM*	-31%[46.1 µM]	-8%[38.3 µM]	-23%	?
COc1ccc(NC(=S)Nc2cccc3cnccc23)cc1	-16%	25µM*	12%	-4%	0%	nt
CCOc1cc(C=C2C(=O)c3ccccc3C2=O)ccc1OCC(=O)Nc1ccc(C)cc1	nt	15µM*	-15%[46.1 µM]	nt	14%	-25
Cc1ccc(C(=O)CNc2ccc(Br)cc2)cc1	-24%	18µM*	4%[46.1 µM]	3%[38.3 µM]	7%	0
C[N+](C)(C)c1ccc(/C=N/Nc2nc(Cl)c(C#N)c(Cl)c2Cl)cc1	-24%	16µM*	?	30%	0%	10
SMILES	HPGD inh	ALDH1A1 inh	NPSR antag	IMPase Li cell	ALOX12 inhib	IMPase cell inh
CC1(C)CC(=O)C(C=Nc2ccc(O)c(N=CC3=C(O)CC(C)(C)CC3=O)c2)=C(O)C1	nt	1.1µM*	-20%	2%	nt	nt
CCCCCCCCCCCCCCCC(=O)NCC(COP(=O)([O-])OCC[N+](C)(C)C)OCC (configuration not stated)	-8%	-4%	10µM*	20%	nt	nt
O=S(=O)(NC1CCCCC1Sc1ncccn1)c1ccccc1 (configuration not stated)	-11%	?	3%	-4%	1%	nt
CC(=O)C1=C(C)NC(SCC(=O)c2ccc(F)cc2)=C(C#N)C1CC(C)C (configuration not stated)	22µM*	11%	-42%	-16%	-16%	nt
Cc1ccc(/C(O)=C2\C(=O)C(=O)N(Cc3cccnc3)C2c2ccccc2[N+](=O)[O-])cc1 (configuration not stated)	-7%	7.1µM*	1%	5%	-6%	nt
COc1ccc(-c2onc3ccc(Cl)cc23)cc1	?	20µM*	2%[46.1 µM]	31%[38.3 µM]	-15%	0
COc1ccc(-n2nnnc2SCC(=O)N2CCOCC2)cc1	-2%	-7%	-7%[46.1 µM]	24%[38.3 µM]	2%	1
O=C(c1ccc2c(c1)OCCO2)N1CCN(c2ccc([N+](=O)[O-])cc2)CC1	nt	14µM*	-16%	12%	nt	nt
Cc1nc(NC(=O)c2cc3c(s2)CCCCC3)sc1C(=O)N(C)C	-28%	?	-7%[46.1 µM]	12%[38.3 µM]	-1%	-4
O=C(NC(=S)Nc1ccccc1C(F)(F)F)c1ccccc1F	nt	4%	-10%	2%	nt	nt
COCCN1C(=O)c2ccc(C(=O)Nc3nccs3)cc2C1=O	-9%	?	9%[46.1 µM]	5%[38.3 µM]	-4%	-4
O=C(c1ccccc1Cl)N(Cc1ccc(Cl)c(Cl)c1)N1C(=O)CCCC1=O	nt	?	26%	12%	nt	nt
COc1cc(C2NC(=S)NC(c3ccccc3)=C2C(C)=O)cc(Cl)c1OCC(=O)O (configuration not stated)	-20%	?	-11%[46.1 µM]	5%[38.3 µM]	-5%	5
CNC(=O)[C@]1(C)C[C@H]1[C@H](NC(=O)[C@]1(C)C[C@H]1[C@H](NC(=O)OCc1ccccc1)c1ccccc1)c1ccccc1	-8%	-15%	nt	4%	-1%	nt
COc1ccc(S(=O)(=O)N2CC(C(=O)O)Oc3ccc(CC(=O)O)cc32)cc1 (configuration not stated)	3%	-5%	2%[46.1 µM]	5%[38.3 µM]	-6%	-4
